# The supplement of paper PMC8728848
# The sample as a whole holds a higher share of the strongest signals than the screen did.
# Experiments:
# Test in all cases: glycan array binding signal (z-score within array); higher = stronger binding
# Conditions in all cases: glycan notation: IUPAC condensed, linker removed
# Glc(b1-6)Glc = target: Glc(b1-6)Glc
# Method in brief: (§1)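 From the Consortium for Functional Glycomics database, 3228 arrays were curated, keeping only those whose protein sequence was available. Binding is given as a within-array Z-score averaged across arrays sharing a protein sequence and across linkers. Negative Z-scores can be read as non-binding.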
# GlcA(b1-3)GlcNAc = target: GlcA(b1-3)GlcNAc
# Method in brief: as §1
# GlcA(b1-6)Gal = target: GlcA(b1-6)Gal
# Method in brief: as §1
# [1] = target: GlcNAc(a1-4)Gal(b1-4)GlcNAc(b1-3)Gal(b1-4)GlcNAc
# Method in brief: as §1
# [2] = target: GlcNAc(a1-6)Gal(b1-4)GlcNAc
# Method in brief: as §1
# [3] = target: GlcNAc(b1-3)Gal(b1-4)GlcNAc(b1-2)Man(a1-3)[GlcNAc(b1-3)Gal(b1-4)GlcNAc(b1-2)Man(a1-6)]Man(b1-4)GlcNAc(b1-4)GlcNAc
# Method in brief: as §1
# [4] = target: GlcNAc(b1-3)Gal(b1-4)GlcNAc(b1-3)Gal(b1-4)GlcNAc(b1-3)Gal(b1-4)GlcNAc(b1-2)[GlcNAc(b1-3)Gal(b1-4)GlcNAc(b1-3)Gal(b1-4)GlcNAc(b1-3)Gal(b1-4)GlcNAc(b1-6)]Man(a1-6)[GlcNAc(b1-3)Gal(b1-4)GlcNAc(b1-3)Gal(b1-4)GlcNAc(b1-3)Gal(b1-4)GlcNAc(b1-2)Man(a1-3)]Man(b1-4)GlcNAc(b1-4)[Fuc(a1-6)]GlcNAc
# Method in brief: as §1
# [5] = target: GlcNAc(b1-3)Gal(b1-4)GlcNAc(b1-3)Gal(b1-4)GlcNAc(b1-3)Gal(b1-4)GlcNAc(b1-3)Gal(b1-4)GlcNAc(b1-2)[GlcNAc(b1-3)Gal(b1-4)GlcNAc(b1-3)Gal(b1-4)GlcNAc(b1-3)Gal(b1-4)GlcNAc(b1-3)Gal(b1-4)GlcNAc(b1-6)]Man(a1-6)[GlcNAc(b1-3)Gal(b1-4)GlcNAc(b1-3)Gal(b1-4)GlcNAc(b1-3)Gal(b1-4)GlcNAc(b1-3)Gal(b1-4)GlcNAc(b1-2)Man(a1-3)]Man(b1-4)GlcNAc(b1-4)[Fuc(a1-6)]GlcNAc
# Method in brief: as §1
# [6] = target: GlcNAc(b1-3)Gal(b1-4)GlcNAc(b1-3)[GlcNAc(b1-3)Gal(b1-4)GlcNAc(b1-3)]GalNAc
# Method in brief: as §1
# [7] = target: GlcNAc(b1-3)Gal(b1-4)GlcNAc(b1-6)[GlcNAc(b1-3)]Gal(b1-4)GlcNAc
# Method in brief: as §1
# GlcNAc(b1-3)GalNAc = target: GlcNAc(b1-3)GalNAc
# Method in brief: as §1
# GlcNAc(b1-6)GalNAc = target: GlcNAc(b1-6)GalNAc
# Method in brief: as §1
# Kdn(a2-3)Gal(b1-3)GalNAc = target: Kdn(a2-3)Gal(b1-3)GalNAc
# Method in brief: as §1
# [8] = target: Man(a1-3)[Man(a1-6)]Man(a1-6)[Man(a1-3)]Man
# Method in brief: as §1
# [9] = target: Man(a1-3)[Man(a1-6)]Man(a1-6)[Man(a1-3)]Man(b1-4)GlcNAc(b1-4)GlcNAc
# Method in brief: as §1
# [10] = target: Man(a1-3)[Man(a1-6)]Man(b1-4)GlcNAc(b1-4)GlcNAc
# Method in brief: as §1
# Neu5Ac(a2-3)Gal = target: Neu5Ac(a2-3)Gal
# Method in brief: as §1
# [11] = target: Neu5Ac(a2-3)Gal(b1-4)GlcNAc(b1-3)Gal(b1-4)GlcNAc(b1-3)[Neu5Ac(a2-3)Gal(b1-4)GlcNAc(b1-3)Gal(b1-4)GlcNAc(b1-6)]GalNAc
# Method in brief: as §1
# [12] = target: Neu5Ac(a2-3)Gal(b1-4)GlcNAc(b1-3)Gal(b1-4)[Fuc(a1-3)]GlcNAc
# Method in brief: as §1
# [13] = target: Neu5Ac(a2-3)Gal(b1-4)[Fuc(a1-3)]GlcNAc(b1-3)GalNAc
# Method in brief: as §1
# [14] = target: Neu5Ac(a2-3)GalNAc(b1-4)GlcNAc
# Method in brief: as §1
# [15] = target: Neu5Ac(a2-6)Gal(b1-4)GlcNAc(b1-2)Man
# Method in brief: as §1
# [16] = target: Neu5Ac(a2-6)Gal(b1-4)GlcNAc(b1-2)Man(a1-6)[Gal(b1-4)GlcNAc(b1-2)Man(a1-3)]Man(b1-4)GlcNAc(b1-4)GlcNAc
# Method in brief: as §1
# [17] = target: Neu5Ac(a2-6)Gal(b1-4)GlcNAc(b1-2)Man(a1-6)[GlcNAc(b1-2)Man(a1-3)]Man(b1-4)GlcNAc(b1-4)GlcNAc
# Method in brief: as §1
# [18] = target: Neu5Ac(a2-6)Gal(b1-4)GlcNAc(b1-3)Gal(b1-4)GlcNAc(b1-2)Man(a1-3)[Neu5Ac(a2-6)Gal(b1-4)GlcNAc(b1-3)Gal(b1-4)GlcNAc(b1-2)Man(a1-6)]GalNAc
# Method in brief: as §1
# [19] = target: Neu5Ac(a2-6)Gal(b1-4)GlcNAc(b1-3)Gal(b1-4)GlcNAc(b1-3)[Neu5Ac(a2-6)Gal(b1-4)GlcNAc(b1-3)Gal(b1-4)GlcNAc(b1-6)]GalNAc
# Method in brief: as §1
# [20] = target: Neu5Ac(a2-6)Gal(b1-4)GlcNAc(b1-6)[Gal(b1-3)GlcNAc(b1-3)]Gal(b1-4)Glc
# Method in brief: as §1
# [21] = target: Neu5Gc(a2-3)Gal(b1-3)GlcNAc
# Method in brief: as §1
# [22] = target: Neu5Gc(a2-8)Neu5Gc(a2-3)Gal(b1-4)GlcNAc
# Method in brief: as §1
binder,measurement,setting,value
HFR-3 (Triticum aestivum) (protein) MKGLLLCALALAFAAVTTHAQLQSCPTRCGKQADGMECPNNLCCSKDGYCGLGVDYCSAGAGCQSGACYDNKICGAQANGTLCRNNHCCSSGGRCGYGREYCSNGCQGGPCWADLKCGHLDNGKLCPNNLCCSQYGYCGLGPEFCGTGCQNGACSTDKPCGNKANGAPCTNNYCCSQYGSCGLGKDYCGTGCQNGACN,glycan array binding signal (z-score),Glc(b1-6)Glc,-0.1
same,glycan array binding signal (z-score),GlcA(b1-3)GlcNAc,0.799
same,glycan array binding signal (z-score),GlcA(b1-6)Gal,-0.641
same,glycan array binding signal (z-score),[1],0.598
same,glycan array binding signal (z-score),[2],-0.582
same,glycan array binding signal (z-score),[3],0.65
same,glycan array binding signal (z-score),[4],2.43
same,glycan array binding signal (z-score),[5],1.15
same,glycan array binding signal (z-score),[6],0.04
same,glycan array binding signal (z-score),[7],-1.09
same,glycan array binding signal (z-score),GlcNAc(b1-3)GalNAc,2.18
same,glycan array binding signal (z-score),GlcNAc(b1-6)GalNAc,-0.591
same,glycan array binding signal (z-score),Kdn(a2-3)Gal(b1-3)GalNAc,2.75
same,glycan array binding signal (z-score),[8],2.17
same,glycan array binding signal (z-score),[9],3.89
same,glycan array binding signal (z-score),[10],0.828
same,glycan array binding signal (z-score),Neu5Ac(a2-3)Gal,-0.367
same,glycan array binding signal (z-score),[11],0.555
same,glycan array binding signal (z-score),[12],-0.597
same,glycan array binding signal (z-score),[13],-0.052
same,glycan array binding signal (z-score),[14],1.18
same,glycan array binding signal (z-score),[15],0.755
same,glycan array binding signal (z-score),[16],-0.801
same,glycan array binding signal (z-score),[17],-0.077
same,glycan array binding signal (z-score),[18],0.189
same,glycan array binding signal (z-score),[19],0.943
same,glycan array binding signal (z-score),[20],-0.251
same,glycan array binding signal (z-score),[21],-0.969
same,glycan array binding signal (z-score),[22],-0.961
